# Test results reported in PubChem BioAssay AID1376 (SRMLSC, 2008).
# In all, about 220,000 compounds went through this assay and about 530 (0.24%) were called active. The entries come from a sample that favours actives as a whole. Potency and affinity values are given separately. Values without a mark were called inactive. Rule as the data show it: active = inhibition above about 13%; inconclusive = no clear call, values can overlap the other calls; inactive = below that.
# Target: Bifunctional protein GlmU (Mycobacterium tuberculosis (strain ATCC 25618 / H37Rv)) (UniProt P9WMN3)
# Sequence (P9WMN3 whole entry, looked up): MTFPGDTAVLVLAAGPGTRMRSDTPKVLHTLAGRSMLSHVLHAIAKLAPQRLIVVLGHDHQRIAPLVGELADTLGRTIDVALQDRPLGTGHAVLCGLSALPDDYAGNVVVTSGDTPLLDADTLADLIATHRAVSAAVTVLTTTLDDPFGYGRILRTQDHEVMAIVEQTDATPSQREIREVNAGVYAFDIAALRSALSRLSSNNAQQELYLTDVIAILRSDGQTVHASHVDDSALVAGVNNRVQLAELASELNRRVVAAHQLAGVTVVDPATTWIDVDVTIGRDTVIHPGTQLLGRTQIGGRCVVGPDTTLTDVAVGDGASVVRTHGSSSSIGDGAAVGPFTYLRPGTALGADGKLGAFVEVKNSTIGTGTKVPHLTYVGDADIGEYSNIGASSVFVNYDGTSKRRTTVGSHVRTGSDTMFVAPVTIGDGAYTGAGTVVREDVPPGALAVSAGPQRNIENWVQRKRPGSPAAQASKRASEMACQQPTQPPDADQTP
# Test: inhibition of mycobacterial GlmU enzyme – biochemical, glucosamine-1-phosphate acetyltransferase (AID 1376);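 also: 0% = complete reaction with vehicle and 100% = reaction without substrate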
# Details: M. tuberculosis GlmU acetyltransferase enzyme assay; active compounds read high;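 tested at 30 µM in the primary screen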
row,Structure (SMILES),inhibition
1,COC(=O)CN(c1nc(C)c(Br)c(OC)n1)S(=O)(=O)c1ccc(C)cc1,1.24%
2,CN(C(=O)COC(=O)c1n[nH]c2ccccc12)c1ccccc1,-0.77%
3,CC(=O)Nc1ccc2nc(NS(=O)(=O)c3ccc(C)cc3)sc2c1,3.98%
4,NC(=O)c1ccccc1NC(=O)Nc1cccc2ccccc12,-1.2%
5,COc1ccc(C(=O)Nc2nc3ccccc3s2)cc1OC,1.41%
6,O=C(COC(=O)c1c[nH]c(=O)[nH]c1=O)Nc1ccccc1,-4.87%
7,O=C1CC(c2ccccc2)Cc2nc3nc(C(F)(F)F)nn3cc21 (stereo not given),2.78%
8,COC(C[C@@H]1O[C@@H]1C(=O)[C@@H](C)OCc1ccccc1)OC,14.7% (active)
9,Cc1cc2nccc(-c3ccco3)n2n1,13.6% (active)
10,O=C(CC1Sc2ccccc2NC1=O)Nc1cccc(C(=O)O)c1 (stereo not given),-2.21%
11,NC(=O)NNC(=S)Nc1cccc2ccccc12,4.54%
12,CC12CCC(C(=O)NCc3ccccc3)(OC1=O)C2(C)C (stereo not given),1.44%
13,CC(/C=C/c1ccccc1)=N\NC(=O)c1ccncc1,2.68%
14,COc1ccc(/C=N/NC(=O)c2ccc(CN3C(=O)c4cccc5cccc3c45)cc2)cc1O,-5.54%
15,S=c1[nH]nc(COc2ccc3ccccc3c2)o1,3.96%
16,CN(C(=O)COc1ccccc1C(=O)NCCc1ccccc1)c1ccccc1,1.19%
17,CCCCNc1ccc(C(=O)O)cc1,-0.8%
18,COc1cccc(OC)c1C(=O)N1CCN(Cc2ccccc2C(F)(F)F)CC1,3.68%
19,CC1=NN(c2ccc(C(=O)OC(C)C)cc2)C(=O)/C1=C\C=C\c1ccco1,1.04%
20,Cc1cccc2cc(/C=N/NC(=O)[C@H]3C[C@@H]3c3ccccc3)c(Cl)nc12,-1.46%

row,Structure (SMILES),inhibition
1,O=C(COc1ccc(S(=O)(=O)NC2CCCCC2)cc1)N1CCN(c2ccc(F)cc2)CC1,-2.74%
2,N#CC1=C(N)N(c2ccccc2)C2=C(C(=O)CCC2)C1c1cccs1 (stereo not given),2.47%
3,Cc1cc(C(F)F)n2ncc(C(=O)NCc3ccc(F)cc3)c2n1,3.5%
4,COc1cccc(C2C=C(c3ccc(Br)s3)Nc3ncnn32)c1OC (stereo not given),0.77%
5,Oc1ccc(O)c(Cc2nc3ccccc3[nH]2)c1,14.4% (active)
6,Cc1cc(C)c2c(=O)n(CC(=O)Nc3cccc(Cl)c3C)sc2n1,3.9%
7,O=C(Cn1ccc([N+](=O)[O-])n1)N1CCCCC1,1.12%
8,CC1=CC(=Nc2c(C)n(C)n(-c3ccccc3)c2=O)C=C(C)C1=O,-6.33%
9,Cc1nn(-c2cccc(C(F)(F)F)c2)c(Cl)c1/C=N/Nc1cccc(C(=O)O)c1,-2.39%
10,CCS(=O)(=O)NCCNc1ccc([N+](=O)[O-])cc1,1.84%
11,COc1ccc(S(=O)(=O)NNC(=O)c2csc(-n3nc(C)cc3C(F)(F)F)n2)cc1OC,2.2%
12,CCOC(=O)c1nc2ccccc2nc1C,3.05%
13,Cc1ccc(-n2nc3c(c2NC(=O)c2ccc4c(c2)OCO4)CSC3)cc1,-1.67%
14,COc1ccc(OC)c2c1C(=O)c1ccccc1C2=O,1.18%
15,C/C=C(\C)C(=O)Nc1cccc(C2=NOC3(C2)C[C@H](C(N)=O)N(C(=O)C(c2ccccc2)c2ccccc2)C3)c1 (stereo not given in full),4.35%
16,COC(=O)C(O)(NC(=O)OCc1ccccc1)C(F)(F)F (stereo not given),13.5% (active)
17,C/C(C/C(C)=C1/SC(=S)NC1=O)=C1\SC(=S)NC1=O,49% (active)
18,Cc1csc(OCc2ccc(C#N)cc2)n1,4.28%
19,O=C(O)c1cccc(-n2cccc2/C=C2\SC(=O)N(Cc3ccccc3F)C2=O)c1,14.4% (active)
20,Cc1ccc(-n2c(Cc3ccccc3)nnc2SCC(=O)NNC(=O)Cc2ccccc2)cc1,2.04%

row,Structure (SMILES),inhibition
1,COc1ccc(NC(=O)N2CCCC2C(=O)NCc2ccc(C)cc2)cc1 (stereo not given),1.15%
2,NC(=O)c1ccccc1NC(=O)Nc1ccc(F)c(Cl)c1,-5.33%
3,O=C(O)c1cc(-c2ccc(/C=C3\NC(=O)N(c4ccc(Cl)cc4)C3=O)o2)ccc1Cl,27% (active)
4,Cc1cc(C)n2nc(SCCOc3ccccc3)nc2n1,-0.25%
5,Cc1ccc(S(=O)(=O)c2cc(O)ccc2O)cc1C,5.34%
6,O=[N+]([O-])c1cc(/C=N\Nc2nc(-c3ccccc3)cs2)ccc1O,7.14%
7,Cc1ccc2cc(CN(CCCN3CCOCC3)C(c3nnnn3Cc3ccco3)C(C)C)c(=O)[nH]c2c1C (stereo not given),-1.48%
8,CCS(=O)(=O)Nc1cccc(-c2nc3cccnc3s2)c1,14.4% (active)
9,OC1(CNCc2cn[nH]c2-c2cc3ccccc3o2)CCCCC1,14.3% (active)
10,COc1ccc(C(=O)N2CCCC(c3nc(-c4cccs4)no3)C2)cc1 (stereo not given),-2.88%
11,O=C(/C=C/c1ccccc1)c1c(O)n(CCc2ccccc2)c(=O)[nH]c1=O,1.89%
12,Cc1ccc(C(=O)NCc2ccccn2)cc1Cl,-4.77%
13,O=C1CCCC(O)=C1N=Nc1ccc2c(c1)OCO2,1.81%
14,Nn1c(Cc2ccc(F)cc2)n[nH]c1=S,-2.75%
15,O=C1CCCC2=C1C1c3ccccc3C(=O)N1c1ccc(C(=O)c3ccccc3)cc1N2 (stereo not given),0.1%
16,O=C(O)c1ccc(N=Nc2c(O)[nH]c3cc(Cl)ccc23)cc1,11%
17,CS(=O)(=O)N(Cc1ccco1)Cc1ccccc1Cl,1.25%
18,CCOC(=O)CN1C(=O)S/C(=C/c2ccc(O)c([N+](=O)[O-])c2)C1=O,6.11%
19,COc1ccccc1NC(=O)c1cccc(S(=O)(=O)N2CCOCC2)c1,0.03%
20,COc1ccc2ccccc2c1C1CC(=O)N2CN(C)CSC2=C1C#N (stereo not given),13.8% (active)
